Data from the supplement of paper PMC13380429.

Tested on: Vero E6 infected with SARS-CoV-2
Test: inhibition of SARS-CoV-2 cytopathic effect; higher = more antiviral protection, active = above 15
Settings: 48 h

Measured: inhibition of SARS-CoV-2 cytopathic effect

O=C(Oc1ccc([N+](=O)[O-])cc1)N1CCC(C(O)(c2ccc3c(c2)OCO3)c2ccc3c(c2)OCO3)CC1
inactive: 1 nM 0.7% | 8.33 nM 6.75% | 100 nM 2.26% | 833.33 nM 1.03% | 10000 nM 1.62%

CO[C@H]1C[C@@H]2CC[C@@H](C)[C@@](O)(O2)C(=O)C(=O)N2CCCC[C@H]2C(=O)O[C@H]([C@H](C)C[C@@H]2CC[C@H](n3cnnn3)[C@H](OC)C2)CC(=O)[C@H](C)/C=C(\C)[C@@H](O)[C@@H](OC)C(=O)[C@H](C)C[C@H](C)/C=C/C=C/C=C/1C [zotarolimus]
inactive: 1 nM -1.51% | 8.33 nM -2.41% | 100 nM -1.68% | 833.33 nM -2.21% | 10000 nM 1.71%

CCC[C@@H]1C[C@@H](C(=O)N[C@@H]([C@H]2O[C@H](SC)[C@H](OP(=O)(O)O)[C@@H](O)[C@H]2O)[C@H](C)Cl)N(C)C1 [Clindamycin phosphate]
inactive: 1 nM 2.18% | 8.33 nM -1.74% | 100 nM 2.16% | 833.33 nM 1.59% | 10000 nM 0.27%

CCOC(=O)c1ccc(N)cc1 [benzocaine]
inactive: 1 nM -3.23% | 8.33 nM -2.13% | 100 nM -1.89% | 833.33 nM -4.68% | 10000 nM -1.78%

CCC(C)(C)c1ccc(CC(C)CN2C[C@@H](C)O[C@@H](C)C2)cc1 (stereo not given in full) [amorolfine]
inactive: 1 nM 1.24% | 8.33 nM 0.11% | 100 nM 1.63% | 833.33 nM 3.07% | 10000 nM 1.19%
